Compounds with a hit are over-represented: about 19% of the library has one in this group of screens.
TDP1 block – inhibitors of human tyrosyl-DNA phosphodiesterase TDP1 | Q9NUW8 | recombinant TDP1, AlphaScreen DNA substrate cleavage | Potency, µM (top dose mostly 130 µM), for the others: top-dose activity change, negative = inhibition, actives largely listed as inhibitors | hit rate 0.28% among 350,000 | AID 485290; also: potency is read from the fitted curve at half-maximal effect; % is scaled to controls: 0 for no effect and ±100 for the full control effect; nearly all actives have a fitted effect of over 40% in size
Target sequence (Q9NUW8 whole entry, looked up): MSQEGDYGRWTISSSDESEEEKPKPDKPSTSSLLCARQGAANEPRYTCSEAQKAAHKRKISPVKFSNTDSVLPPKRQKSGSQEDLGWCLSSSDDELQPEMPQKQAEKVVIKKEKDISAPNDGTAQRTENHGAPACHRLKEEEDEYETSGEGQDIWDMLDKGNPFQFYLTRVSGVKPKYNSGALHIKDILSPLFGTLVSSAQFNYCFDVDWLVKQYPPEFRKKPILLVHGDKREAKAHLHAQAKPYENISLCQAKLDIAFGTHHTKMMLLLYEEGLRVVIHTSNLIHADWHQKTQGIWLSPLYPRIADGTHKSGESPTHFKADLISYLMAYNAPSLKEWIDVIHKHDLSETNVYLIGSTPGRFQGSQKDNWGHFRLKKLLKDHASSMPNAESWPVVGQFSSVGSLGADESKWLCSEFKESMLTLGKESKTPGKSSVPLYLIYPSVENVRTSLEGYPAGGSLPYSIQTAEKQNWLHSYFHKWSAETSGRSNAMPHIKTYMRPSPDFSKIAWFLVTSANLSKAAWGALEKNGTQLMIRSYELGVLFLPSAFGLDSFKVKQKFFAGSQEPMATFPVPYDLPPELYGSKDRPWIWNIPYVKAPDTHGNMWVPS
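Signal: AlphaScreen proximity between streptavidin donor and anti-FITC acceptor beads on intact substrate. Reaction: Tdp1 1 nM, substrate 15 nM final, 5 min RT after 15 min compound preincubation.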
TGFb SMAD3 inh – inhibitors of TGF-b signaling. HepG2 CAGA-GFP TGF-b/SMAD3 reporter, GFP fluorescence, 18 h; TGF-beta stimulated, 500 pg/mL final. Potency, µM (doses to about 46.1 µM), for inactives: at the top dose activity, negative = inhibition, hits mostly inhibitors. hit rate 1.2% among 410,000; also: potency is read from the fitted curve at half-maximal effect; % is scaled to controls: 0 for no effect and ±100 for the full control effect; nearly all actives have a fitted effect of over 65% in size
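Cell-based qHTS in HEPG2 carrying a CAGA-GFP Smad reporter; compounds added before 500 pg/mL final TGF-beta, 18 h incubation at 37 degrees C, GFP fluorescence quantified per cell by imaging cytometry.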
IL1B secr inh – inflammasome signaling inhibition, IL-1 beta readout. THP-1 LPS/ATP IL-1B secretion, AlphaLISA, 16 h; hits give low values. activity change, % at 57.5 µM. hit rate 4.7% among 360,000. AID 743279; in the data active = activity change below about -50%; inconclusive = mostly about -30% to -49%; also: % is scaled to controls: 0 for no effect and ±100 for the full control effect
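Secreted IL-1B measured by AlphaLISA bead assay after 16 h compound exposure of THP-1 cells; compounds (final up to 57.5 uM) added 1 h before LPS (250 ng/mL) and ATP (1.25 mM) stimulation; lower signal means less secretion.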
HepG2 viability – kills HepG2 cells in TGF-b inhibitor counter-screen; HepG2 CAGA-GFP viability, ATP luminescence, 18 h; Potency, µM (doses to about 46.1 µM), inactives show at the highest dose activity change, negative = cytotoxicity, hits mostly cytotoxic; hit rate 0.76% among 410,000; AID 588856; also: potency is read from the fitted curve at half-maximal effect
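CellTiter-Glo luminescence gave cytotoxicity after 18 hours at 37 degrees C. The cells were HepG2 CAGA-GFP in 1% FBS DMEM, stimulated with 500 pg/mL TGF-beta after compound addition. %Activity was normalised to no-cell wells (complete cell-killing) and DMSO (no toxicity), and curves were fitted and classified.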
TDP1 cell noCPT – qHTS for Inhibitors of human tyrosyl-DNA phosphodiesterase 1 (TDP1): qHTS in cells in absence of CPT; DT40 Tdp1-/- hTDP1 cells, no CPT, ATP luminescence, 48 h; Potency, µM (series often up to 46.2 µM), inactives show at the highest dose activity change, negative = growth inhibition, usual class: inhibitors; hit rate 15% among 420,000; AID 686978, 2013; also: potency is read from the fitted curve at half-maximal effect; % is scaled to controls: 0 for no effect and ±100 for the full control effect; nearly all actives have a fitted effect of over 55% in size
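DT40 Tdp1-/-;hTDP1 cells, no CPT (DMSO vehicle only), 400 cells/well; compounds pin-transferred; ≥48 hr, 37 °C; CellTiter-Glo 30 min RT dark, luminescence read.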
DT40 TDP1 CPT – DT40-hTDP1 cell growth loss with CPT | chicken DT40 Tdp1-/-;hTDP1 cells + 20 nM CPT, ATP luminescence, 48 h | Potency, µM (doses to about 46.2 µM), for the others: at the highest dose activity change, negative = growth inhibition, most hits filed as inhibitors | hit rate 12% among 420,000 | AID 686979; also: potency is read from the fitted curve at half-maximal effect; % is scaled to controls: 0 for no effect and ±100 for the full control effect; nearly all actives have a fitted effect of over 55% in size
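Chicken DT40 Tdp1-/- cells complemented with human TDP1, 400 cells/well, exposed to compounds plus 20 nM camptothecin for at least 48 h at 37 C; viability read as ATP content by CellTiter-Glo luminescence.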
* hit, by the source's call; ? = inconclusive; / = no result shown; [ ] = another dose, or the depositor's remark. Unless noted, calls follow the shape of the dose curve; as a rule, active = well fitted curve in the direction sought with a large enough effect; inconclusive = small, poorly fitted or top-dose-only effect, or another doubt; inactive = no such curve, though single readings can be large; an effect the other way counts as inactive or inconclusive.

SMILES	TDP1 block	TGFb SMAD3 inh	IL1B secr inh	HepG2 viability	TDP1 cell noCPT	DT40 TDP1 CPT
CC(C)c1cc(C(=O)NC(C)c2ccccc2)no1 (stereo not drawn)	4%	4%	/	-4%	-6%	0%
CCOC(=O)C1=CCC2C(=O)N(C)C(=O)C12 (stereo not drawn)	/	-9%	22	1%	2%	3%
Cc1ccccc1NC(=O)c1cccc(NC(=O)c2ccccc2C(=O)O)c1	/	22%	-5	31%	2%	13%
COc1ccc(-c2c(C)cc3oc(=O)cc(-c4ccccc4)c3c2C)cc1	0%[56.1 µM]	?	10	-9%	?	23µM*
COc1ccccc1NC(=O)c1c(NCc2sccc2C)sc2c1CCCCC2	9%	?	/	-17%	?	?
CCOC(=O)c1ccc(NC(=O)CSc2nccn2C)cc1	9%	-2%	-15	-16%	?	?
Cc1ccc(OCc2cc(C(=O)N(CCO)Cc3cccs3)no2)cc1C	0%	13%	-62*	-4%	?	?
CCN(CC)CCCNC(=O)c1cc(-c2ccccc2)c(N2CCCCC2)s1	/	4%	-10	10%	15µM*	?
COc1ccc(OCC(=O)Nc2ccc(-c3nc4cc(C)cc(C)c4o3)cc2)cc1	-2%[12.3 µM]	-5%	/	-25%	-22%	-22%
CCCc1nc2c(C)cc(Br)cn2c1Cc1ccccc1	/	-26%	74	-16%	?	?
Cc1ccc(N(C)S(=O)(=O)c2cccc(C(=O)NCCCN3CCCC3=O)c2)cc1	-1%	11%	-6	-2%	-24%	-17%
CC(=O)N1CCc2cc(S(=O)(=O)CCC(=O)Nc3cc(C)cc(C)c3)ccc21	0%	-4%	72	-1%	2%	3%
COc1ccc(/C=N/NC(=O)c2ccc(=O)n(C)c2)cc1OC	4%	-6%	29	0%	11%	7%
COC(=O)c1ccc(C(NC(=O)OCc2ccccc2)/C(C)=C/[C@@H](C)C(=O)NCc2nc3ccccc3s2)cc1 (stereo partly drawn)	8%	/	/	/	/	/
CC(C)c1ccc(C2c3c(-c4ccccc4O)n[nH]c3C(=O)N2Cc2ccncc2)cc1 (stereo not drawn)	7%	?	/	-54%	?	?
CC(=N)c1c(O)cc(C)oc1=O	/	7%	-2	-13%	-9%	-16%
CCC1(C2CCN(Cc3cc4ccccc4o3)CC2)NC(=O)N(CC2COc3ccccc3O2)C1=O (stereo not drawn)	/	/	/	/	21µM*	?
O=C(NCCc1c[nH]c2ccccc12)Nc1ccccc1	7%	-1%	-26	-6%	?	-5%
COc1cccc(NC(=O)CN(C)C(=O)c2cc(-c3ccccc3)nn2-c2ccccc2)c1	1%	-12%	?	-7%	-5%	-1%
Cc1ccc(N(C(=O)c2ccccc2Cl)C2=NC(C)CS2)c(C)c1 (stereo not drawn)	1%	-16%	41	2%	18µM*	?
CN(CC(=O)Nc1c(Cl)cccc1Cl)C(=O)c1ccccc1-c1nc2ccccc2s1	6%	-19%	-53*	6%	?	-1%
CCOC(=O)/C=C1/SCC(=O)N1CC(=O)NC12CC3CC(CC(C3)C1)C2	/	-1%	18	-4%	21µM*	?
O=C(C1COc2ccccc2O1)N1CCN(S(=O)(=O)c2cc(F)ccc2F)CC1 (stereo not drawn)	0%	-7%	-2	-3%	-4%	-14%
CC(C)(C)OC(=O)NCCC(=O)N/N=C/c1cccc2cccnc12	/	1%	51	-23%	?	?
O=C(COc1ccccc1)Nc1nc2ccccc2[nH]1	3%	-11%	-5	-7%	16µM*	?
SMILES	TDP1 block	TGFb SMAD3 inh	IL1B secr inh	HepG2 viability	TDP1 cell noCPT	DT40 TDP1 CPT
COc1cccc(NC(=O)CN(C)C(=O)c2cn(-c3ccccc3)nc2-c2cccs2)c1	2%	-15%	-53*	2%	?	?
COc1ccc(N(CC(=O)Nc2ccc3c(c2)OCO3)S(=O)(=O)c2ccccc2)c(OC)c1	3%	0%	-17	-4%	18µM*	21µM*
O=C(Nc1ccc(-n2cccc2)cc1)C1CC1	3%	1%	0	-14%	9.2µM*	9.2µM*
O=C(Nc1ccccc1-c1ccccc1)NC1CC2CCCC(C1)N2CCc1ccccc1 (stereo not drawn)	0%	-3%	-22	-26%	-26%	-16%
CCN(c1ccc(OC)cc1)S(=O)(=O)c1cc(-c2cc(C)no2)ccc1C(C)C	3%	-6%	2	4%	21µM*	?
CNc1nc(Cl)c(SC)c(NCc2cccc(OC)c2)n1	/	-9%	37	-9%	23µM*	?
Cc1ccc(S(=O)(=O)N2CCOCC2)cc1C(=O)NCc1ccccc1CN1CCCC1	0%	-3%	0	-5%	10%	-8%
O=C1[C@@H]2C(c3cccnc3)=NO[C@@H]2C(=O)N1c1ccc2ccccc2c1	5%	0%	/	-36%	18µM*	6.5µM*
CCOC(=O)c1ccc(N2C(=O)c3n[nH]c(-c4ccco4)c3C2c2ccc(OCC)cc2)cc1 (stereo not drawn)	9%	7.1µM*	/	-76%	16µM*	?
COc1cc(C=NNC(=S)Nc2ccc(S(=O)(=O)N3CCCCC3)cc2)cc(OC)c1OC	/	-20%	-17	-10%	8.2µM*	16µM*
CCOc1ccc(C2=NC(c3cccs3)=Nc3ccc(C(C)C)cc3N2)cc1	9%	-23%	/	-12%	?	?
COc1ccc(C(CNC(=O)c2ccc(OCc3c(C)noc3C)cc2)N2CCCC2)cc1 (stereo not drawn)	3%	4%	-23	-24%	17%	8%
Cc1ccc(CCNC(=O)c2ccc(CSCc3ccccc3C)o2)cc1	5%	?	/	-30%	16µM*	?

Screens from PubChem.
